# Data reported in PubChem BioAssay (NCATS).
# Results filed as inconclusive are left out. Entries that show only a call come without a potency. Activity calls are given as the source filed them. Calls follow the shape of the dose curve; as a rule, active = well fitted curve in the direction sought with a large enough effect; inconclusive = small, poorly fitted or top-dose-only effect, or another doubt; inactive = no such curve, though single readings can be large; an effect the other way counts as inactive or inconclusive.
# Key:
# [1] = qHTS assay for measurement of the activity of small molecule inhibitors on Zika virus induced Caspase-3 activity in human astrocytoma cells (AID 1224859)
# How it was run: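 Luminescence read-out (Caspase-Glo 3/7, 30 min RT) of caspase activity in SNB-19 cells infected 6 h with ZIKV, 2 FFU/cell, after 1 h compound pretreatment; % inhibition from induction normalised to uninfected (0%) and infected (100%) wells.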
# [2] = qHTS assay to identify small molecule inhibitors of chordoma cells - UCH-1 (AID 1259355); also: nearly all actives have a fitted effect of over 55% in size
# How it was run: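 Seed 800 cells per well; incubate overnight at 37 C, 5% CO2. Add test compounds (15 concentrations), then the auranofin–topoisomerase-agent combination. Incubate 48hr, add CellTiter-Glo, wait 30min, read luminescence.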
# [3] = qHTS assay to identify small molecule inhibitors of chordoma cells - UCH-2 (AID 1259356); also: series mostly up to about 46 µM
# [4] = qHTS Screen of the MIPE 4.0 Collection Against Ewings Sarcoma (RDES) (AID 1259252); also: potency is read from the fitted curve at half-maximal effect; nearly all actives have a fitted effect of over 35% in size
# How it was run: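 Cells plated in serum-containing RPMI (5% FBS) and treated with compound dilutions for 48 h. Readout luminescent viability; normalization relied on vehicle (no inhibition) and media-only columns (full inhibition).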
# [5] = qHTS Screen of the MIPE 4.0 Collection Against Ewings Sarcoma (TC71) (AID 1259253); also: nearly all actives have a fitted effect of over 40% in size; also: potency is read from the fitted curve at half-maximal effect
# From the text: (§1) There is a large unmet medical need for treatments for Ewing sarcoma, a pediatric sarcoma. We sought to identify compounds that inhibited Ewing sarcoma cells in vitro with the goal to then test promising drugs in two drug combinations in vitro to look for synergistic drug combinations. Promising combinations would then proceed to additional validation, including in vivo testing.
# (§2) Using the NCATS developed oncology compound library called the Mechanism of Interrogation Plate (MIPE), four Ewing sarcoma cell lines were evaluated (TC32, TC71, RDES, EW8). Compounds, in a 12-point titration series, were incubated with cells for 48 hours and the read out was cell viability (CellTiter-Glo from Promega). These initial experiments were used to select appropriate concentrations of each single agent for subsequent two-drug matrix combinations such that the concentrations in the matrices would span both activity and non-activity.
# (§3) Cells, in the log phase of growth, were seeded in 5 uL of RPMI plus 5% FBS, […] L-glutamine, 100 U/ml penicillin and 100 ug/ml streptomycin into 1536-well solid-bottom white tissue culture treated Greiner Bio One Plates (789173-F) using a MultiDrop Combi (Thermofisher Scientific) dispenser and a small sterile cassette. One column was media alone to be used as a :"no cells" control. The plates were then covered with sterilized stainless steel gasketed lids from Kalypsys. After allowing cells to attach for 4 hours, 23 nL of test compound or control (negative control DMSO and positive control 9.2 uM Bortezomib-final) were added from a 1536-well polypropylene compound source plate to each well using a 1536 head pin tool from Kalypsys. Cells were then incubated for 48 hours at 37C, 95% relative humidity and 5% CO2. After 48 hours, plates were removed from the incubator and 3 uL of CellTiter-Glo (Promega) was added using an Aurora Flying Reagent Dispenser Bioraptor. Plates were incubated at room temperature for 10 minutes prior to reading the luminescence on the Viewlux (PerkinElmer). The relative luciferase units are used to calculate the percent activity using the activity of DMSO in the cells and no cells columns for normalization of no inhibition and full inhibition respectively.
# [6] = qHTS Screen of the MIPE 4.0 Collection Against Ewings Sarcoma (EW8) (AID 1259255); also: nearly all actives have a fitted effect of over 35% in size; also: potency is read from the fitted curve at half-maximal effect
# From the text: as §1, §2
# as §3, with “The relative luciferase units are used to calculate the percent activity using the activity of DMSO in the cells and no cells columns for normalization of no inhibition and full inhibition respectively.” left out
# [7] = qHTS Screen of the MIPE 4.0 Collection Against Ewings Sarcoma (TC32) (AID 1259256); also: nearly all actives have a fitted effect of over 45% in size; also: potency is read from the fitted curve at half-maximal effect
# From the text: as §1, §2
# Cells, in the log phase of growth, were seeded in 5 uL of RPMI plus 5% FBS, […] L-glutamine, 100 U/ml penicillin and 100 ug/ml streptomycin into 1536-well solid-bottom white tissue culture treated Greiner Bio One Plates (789173-F) using a MultiDrop Combi (Thermofisher Scientific) dispenser and a small sterile cassette. […] Plates were incubated at room temperature for 10 minutes prior to reading the luminescence on the Viewlux (PerkinElmer). […]
compound,measurement,setting,value
COc1ccc(CN2CCNCC2)c(OC)c1OC,outcome,[1],inactive
same,Potency,[2],inactive
same,Potency,[3],inactive
C#C[C@]1(O)CC[C@H]2[C@@H]3CCC4=CC(=O)CCC4=C3C=C[C@@]21CC,outcome,[1],inactive
same,Potency,[2],inactive
same,Potency,[3],inactive
C[C@H]1CNCCc2ccc(Cl)cc21,outcome,[1],inactive
C[C@]12C=CC(=O)C=C1CC[C@@H]1[C@@H]2CC[C@@]2(C)[C@H]1CC[C@]2(C)O,outcome,[1],inactive
same,Potency,[2],inactive
same,Potency,[3],inactive
CCN1CCCC1CNC(=O)C(O)(c1ccccc1)c1ccccc1 (stereo unspecified),outcome,[1],inactive
CCCC(C)C1(CC)C(=O)N=C(S)NC1=O (stereo unspecified),outcome,[1],inactive
same,Potency,[2],inactive
same,Potency,[3],inactive
CCOC(=O)NC(C)(C)Cc1ccc(Cl)cc1,outcome,[1],inactive
C[C@H](CN1CCOCC1)C(C(=O)N1CCCC1)(c1ccccc1)c1ccccc1,outcome,[1],inactive
Nc1ccc(N)cc1,outcome,[1],inactive
same,Potency,[2],inactive
same,Potency,[3],inactive
O=c1[nH]c2cc(Cl)ccc2n1C1CCNCC1,outcome,[1],inactive
CC[C@]1(O)CC[C@H]2[C@@H]3CCC4=CCCC[C@@H]4[C@H]3CC[C@@]21C,outcome,[1],inactive
same,Potency,[2],inactive
same,Potency,[3],inactive
O=C1CN2CCOC2(c2ccccc2Cl)c2cc(Cl)ccc2N1 (stereo unspecified),outcome,[1],inactive
CCN(CC)C(C)C(=O)c1ccccc1 (stereo unspecified),outcome,[1],inactive
same,Potency,[2],inactive
same,Potency,[3],inactive
CC(C)(C)OC(=O)c1ncn2c1[C@@H]1CCCN1C(=O)c1c(Br)cccc1-2,outcome,[1],inactive
same,Potency,[2],inactive
same,Potency,[3],inactive
CN1C(=O)[C@@H](NC(=O)c2cc3ccccc3[nH]2)N=C(c2ccccc2)c2ccccc21,outcome,[1],inactive
same,Potency,[2],inactive
same,Potency,[3],inactive
O=C(CCl)c1ccc(Cl)cc1Cl,outcome,[1],inactive
C[C@]12CC[C@H]3[C@@H](CCC4=CC(=O)CC[C@@H]43)[C@@H]1CC[C@@H]2O,outcome,[1],inactive
CCC1(CC)C(=O)NC(=O)NC1=O,outcome,[1],inactive
same,Potency,[2],inactive
same,Potency,[3],inactive
CC(=O)OC1(c2ccccc2)CCN(CCc2ccccc2)CC1,outcome,[1],inactive
COc1cc(C[C@@H](C)N)c(OC)cc1Br,outcome,[1],inactive
C[C@@H]1C[C@@H]([C@H](O)CC2CC(=O)NC(=O)C2)C(=O)[C@@H](C)C1,outcome,[1],inactive
same,Potency,[4],418 nM (active)
same,Potency,[5],235 nM (active)
same,Potency,[6],148 nM (active)
same,Potency,[7],132 nM (active)
CCc1ccc(C2CCNCC2)cc1,outcome,[1],inactive
CCC(OC(C)=O)C(CC(C)NC)(c1ccccc1)c1ccccc1 (stereo unspecified),outcome,[1],inactive
CCC(=O)C(CCN(C)C)(c1ccccc1)c1ccccc1,outcome,[1],inactive
ClCc1cccc(Cl)c1,outcome,[1],inactive
C[N+](C)(C)CCOC(=O)C(O)(c1ccccc1)c1ccccc1,outcome,[1],inactive
same,Potency,[2],inactive
same,Potency,[3],inactive
COC(=O)C1=CCCN(C)C1,outcome,[1],inactive
same,Potency,[5],inactive
same,Potency,[2],inactive
same,Potency,[3],inactive
COc1ccc(C(=O)N2CCCC2=O)cc1,outcome,[1],inactive
same,Potency,[5],inactive
same,Potency,[6],inactive
same,Potency,[7],inactive
same,Potency,[2],inactive
same,Potency,[3],inactive
C[N+]1(CCC(C(N)=O)(c2ccccc2)c2ccccc2)CCCCC1,outcome,[1],inactive
same,Potency,[2],inactive
same,Potency,[3],inactive
COP(=O)(OC)C(O)C(Cl)(Cl)Cl (stereo unspecified),outcome,[1],inactive
same,Potency,[2],inactive
same,Potency,[3],inactive
CCN(CC)Cc1nccn1-c1ccc([N+](=O)[O-])cc1C(=O)c1ccccc1Cl,outcome,[1],inactive
Cc1nnc2n1-c1sc(CCC(=O)N3CCOCC3)cc1C(c1ccccc1Cl)=NC2,outcome,[1],inactive
CC1COC2(c3ccccc3Cl)c3cc(Cl)ccc3NC(=O)CN12 (stereo unspecified),outcome,[1],inactive
Oc1ccc2[nH]cc(CCCCN3CC=C(c4ccccc4)CC3)c2c1,outcome,[1],inactive
same,Potency,[2],inactive
same,Potency,[3],inactive
CC(C)C(Br)C(=O)NC(N)=O (stereo unspecified),outcome,[1],inactive
same,Potency,[2],inactive
same,Potency,[3],inactive
CCCC[N+]1(C)[C@@H]2CC(OC(=O)[C@H](CO)c3ccccc3)C[C@H]1[C@@H]1O[C@@H]12 (stereo partly specified),outcome,[1],inactive
same,Potency,[2],inactive
same,Potency,[3],inactive
C[C@]12CC[C@H]3[C@@H](CC=C4C[C@@H](O)CC[C@@]43C)[C@@H]1CC[C@@H]2O,outcome,[1],inactive
same,Potency,[2],inactive
same,Potency,[3],inactive
Oc1c(Br)cc(Br)cc1Br,outcome,[1],inactive
same,Potency,[2],inactive
same,Potency,[3],inactive
CC(C)(O)C(Cl)(Cl)Cl,outcome,[1],inactive
same,Potency,[2],inactive
same,Potency,[3],inactive
CNC(=O)NC(O)C(Cl)(Cl)Cl (stereo unspecified),outcome,[1],inactive
same,Potency,[2],inactive
same,Potency,[3],inactive
CCOC(=O)NC(O)C(Cl)(Cl)Cl (stereo unspecified),outcome,[1],inactive
same,Potency,[2],inactive
same,Potency,[3],inactive
ClC1=C(Cl)C2(Cl)C(CBr)CC1(Cl)C2(Cl)Cl (stereo unspecified),outcome,[1],inactive
same,Potency,[2],inactive
same,Potency,[3],inactive
O=C(NC(=O)c1c(F)cccc1F)Nc1cc(Cl)c(OC(F)(F)C(F)C(F)(F)F)cc1Cl (stereo unspecified),outcome,[1],inactive
same,Potency,[2],inactive
same,Potency,[3],inactive
COCC(=O)N(c1c(C)cccc1C)C(C)C(=O)OC (stereo unspecified),outcome,[1],inactive
same,Potency,[2],inactive
same,Potency,[3],inactive
CC(C)[N+](C)(CCC(C(N)=O)(c1ccccc1)c1ccccc1)C(C)C,outcome,[1],inactive
same,Potency,[2],inactive
same,Potency,[3],inactive
OC(c1ccccc1)(c1ccccc1)C1CCNCC1,outcome,[1],inactive
same,Potency,[2],inactive
same,Potency,[3],inactive
O=c1n(Cl)c(=O)n(Cl)c(=O)n1Cl,outcome,[1],inactive
same,Potency,[2],inactive
same,Potency,[3],inactive
CC1=C2[C@H]3OC(=O)[C@@H](C)[C@@H]3CC[C@@]2(C)C=CC1=O,outcome,[1],inactive
same,Potency,[2],inactive
same,Potency,[3],inactive
